Test [1] deals with Leukocyte tyrosine kinase receptor (Homo sapiens) (UniProt P29376). The following applies: at 1 µM.
For test [2], the target named is Tyrosine-protein kinase Lyn (Homo sapiens) (UniProt P07948). The following applies: at 0.1 µM.
Test [3] shares this target. The following applies: at 1 µM.
For test [4] the target is unchanged. The following applies: at 0.1 µM. The source holds these as a separate data set.
The target is the same in test [5]. The following applies: at 1 µM. This is another data set of the same source.
Test [6] addresses T1, Tyrosine-protein kinase Mer (Homo sapiens) (UniProt Q12866).
T1 sequence (whole entry): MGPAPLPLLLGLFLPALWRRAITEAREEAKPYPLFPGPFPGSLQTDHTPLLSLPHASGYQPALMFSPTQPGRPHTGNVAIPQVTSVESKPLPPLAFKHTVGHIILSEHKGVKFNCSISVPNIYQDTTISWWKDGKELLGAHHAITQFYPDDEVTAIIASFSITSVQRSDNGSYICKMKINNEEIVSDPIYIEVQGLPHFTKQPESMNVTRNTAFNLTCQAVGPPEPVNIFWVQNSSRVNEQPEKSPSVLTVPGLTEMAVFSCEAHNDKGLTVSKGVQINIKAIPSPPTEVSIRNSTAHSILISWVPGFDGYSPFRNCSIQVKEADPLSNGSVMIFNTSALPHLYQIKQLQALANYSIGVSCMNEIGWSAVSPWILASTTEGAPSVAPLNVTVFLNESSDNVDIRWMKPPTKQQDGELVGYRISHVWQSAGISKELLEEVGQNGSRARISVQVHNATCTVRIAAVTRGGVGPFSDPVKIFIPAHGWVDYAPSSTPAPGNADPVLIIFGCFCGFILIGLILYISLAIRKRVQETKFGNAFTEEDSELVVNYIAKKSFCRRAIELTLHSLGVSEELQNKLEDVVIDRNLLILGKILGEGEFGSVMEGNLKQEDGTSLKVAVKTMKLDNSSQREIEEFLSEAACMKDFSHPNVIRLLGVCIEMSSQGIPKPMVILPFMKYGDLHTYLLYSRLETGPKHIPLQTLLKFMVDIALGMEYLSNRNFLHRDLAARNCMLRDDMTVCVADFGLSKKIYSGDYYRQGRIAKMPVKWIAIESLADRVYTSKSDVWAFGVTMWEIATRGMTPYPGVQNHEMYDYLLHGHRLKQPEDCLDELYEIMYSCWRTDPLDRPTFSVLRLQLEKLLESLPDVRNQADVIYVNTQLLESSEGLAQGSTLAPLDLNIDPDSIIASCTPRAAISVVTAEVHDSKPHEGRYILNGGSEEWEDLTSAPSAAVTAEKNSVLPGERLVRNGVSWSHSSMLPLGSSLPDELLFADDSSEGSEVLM
The following applies: at 0.1 µM.

Test [7] addresses T1, Tyrosine-protein kinase Mer (Homo sapiens). The following applies: at 1 µM.
Test [8] concerns the target Hepatocyte growth factor receptor (Homo sapiens) (UniProt P08581). The following applies: at 0.1 µM.
The target is the same in test [9]. The following applies: at 1 µM.
Test [10] concerns the target T2, Muscle, skeletal receptor tyrosine-protein kinase (Homo sapiens) (UniProt O15146).
T2 sequence (whole entry): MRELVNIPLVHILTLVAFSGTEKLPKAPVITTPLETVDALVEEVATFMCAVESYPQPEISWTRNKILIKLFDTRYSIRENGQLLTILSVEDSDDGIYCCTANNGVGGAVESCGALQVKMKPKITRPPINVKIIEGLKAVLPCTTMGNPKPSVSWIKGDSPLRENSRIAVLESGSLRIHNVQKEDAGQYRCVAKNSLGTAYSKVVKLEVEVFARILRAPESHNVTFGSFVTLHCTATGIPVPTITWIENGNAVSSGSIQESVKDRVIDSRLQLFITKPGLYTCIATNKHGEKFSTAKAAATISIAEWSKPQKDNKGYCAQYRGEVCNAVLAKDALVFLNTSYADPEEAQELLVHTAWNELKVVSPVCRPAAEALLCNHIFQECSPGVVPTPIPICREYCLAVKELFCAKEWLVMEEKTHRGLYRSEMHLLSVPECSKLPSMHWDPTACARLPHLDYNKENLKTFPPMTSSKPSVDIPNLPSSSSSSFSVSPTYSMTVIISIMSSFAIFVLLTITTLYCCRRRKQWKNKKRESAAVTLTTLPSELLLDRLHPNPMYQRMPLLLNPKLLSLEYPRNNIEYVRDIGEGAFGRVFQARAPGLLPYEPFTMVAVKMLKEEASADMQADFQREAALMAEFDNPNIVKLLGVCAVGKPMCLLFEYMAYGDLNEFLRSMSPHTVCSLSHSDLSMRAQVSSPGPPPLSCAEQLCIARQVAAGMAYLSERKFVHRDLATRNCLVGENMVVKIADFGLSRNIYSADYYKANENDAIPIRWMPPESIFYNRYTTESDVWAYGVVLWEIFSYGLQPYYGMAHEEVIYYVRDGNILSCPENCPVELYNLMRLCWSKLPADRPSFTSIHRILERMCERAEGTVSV
The following applies: at 0.1 µM.

In test [11] the target is T2, Muscle, skeletal receptor tyrosine-protein kinase (Homo sapiens). The following applies: at 1 µM.
Test [12] concerns the target Platelet-derived growth factor receptor alpha (Homo sapiens) (UniProt P16234). The following applies: at 0.1 µM.
Test [13] has the same target. The following applies: at 1 µM.
Test [14] relates to Platelet-derived growth factor receptor alpha (Homo sapiens), P16234 [D842V]. The following applies: at 0.1 µM.
The test system is the same in test [15]. The following applies: at 1 µM.
Test [16] has as its system Platelet-derived growth factor receptor alpha (Homo sapiens), P16234 [T674I]. The following applies: at 0.1 µM.
Test [17] has the same test system. The following applies: at 1 µM.
In test [18] the test system is Platelet-derived growth factor receptor alpha (Homo sapiens), P16234 [V561D]. The following applies: at 0.1 µM.
Test [19] shares this test system. The following applies: at 1 µM.
For test [20], the target named is Platelet-derived growth factor receptor beta (Homo sapiens) (UniProt P09619). The following applies: at 0.1 µM.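 Note: reported value is the mean percent inhibition of the kinase.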

Molecules are shown by their SMILES.

Platelet-derived growth factor receptor alpha (Homo sapiens), P16234 [T674I], sequence (P16234 whole entry T674I): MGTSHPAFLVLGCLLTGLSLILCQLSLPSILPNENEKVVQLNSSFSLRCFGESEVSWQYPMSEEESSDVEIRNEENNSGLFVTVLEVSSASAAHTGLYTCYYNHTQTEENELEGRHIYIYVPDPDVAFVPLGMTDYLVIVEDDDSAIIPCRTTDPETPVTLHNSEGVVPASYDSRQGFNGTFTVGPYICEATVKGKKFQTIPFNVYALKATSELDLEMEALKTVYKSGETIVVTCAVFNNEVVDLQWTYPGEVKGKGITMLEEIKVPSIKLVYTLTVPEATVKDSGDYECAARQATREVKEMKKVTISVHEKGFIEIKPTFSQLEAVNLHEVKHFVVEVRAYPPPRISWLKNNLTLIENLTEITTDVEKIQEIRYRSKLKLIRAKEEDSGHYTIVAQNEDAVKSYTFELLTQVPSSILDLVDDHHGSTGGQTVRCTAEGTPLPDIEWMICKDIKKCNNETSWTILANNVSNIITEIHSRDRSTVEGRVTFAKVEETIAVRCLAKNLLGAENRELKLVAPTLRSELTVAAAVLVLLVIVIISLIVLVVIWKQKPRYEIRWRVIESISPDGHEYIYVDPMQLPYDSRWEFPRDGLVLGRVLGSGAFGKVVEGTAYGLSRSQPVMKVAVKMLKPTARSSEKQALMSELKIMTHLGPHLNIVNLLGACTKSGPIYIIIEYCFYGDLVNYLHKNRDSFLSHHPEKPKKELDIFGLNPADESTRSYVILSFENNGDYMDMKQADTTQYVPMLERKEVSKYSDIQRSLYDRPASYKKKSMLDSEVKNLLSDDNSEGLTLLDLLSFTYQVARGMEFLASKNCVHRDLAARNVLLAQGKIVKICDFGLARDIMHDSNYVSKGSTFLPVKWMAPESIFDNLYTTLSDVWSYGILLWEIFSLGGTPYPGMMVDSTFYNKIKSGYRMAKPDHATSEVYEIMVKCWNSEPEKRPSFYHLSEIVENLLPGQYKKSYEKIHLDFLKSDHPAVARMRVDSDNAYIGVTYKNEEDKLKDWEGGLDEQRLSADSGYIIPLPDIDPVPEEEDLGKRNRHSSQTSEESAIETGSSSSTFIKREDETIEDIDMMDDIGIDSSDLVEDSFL
Leukocyte tyrosine kinase receptor (Homo sapiens), sequence (P29376 whole entry): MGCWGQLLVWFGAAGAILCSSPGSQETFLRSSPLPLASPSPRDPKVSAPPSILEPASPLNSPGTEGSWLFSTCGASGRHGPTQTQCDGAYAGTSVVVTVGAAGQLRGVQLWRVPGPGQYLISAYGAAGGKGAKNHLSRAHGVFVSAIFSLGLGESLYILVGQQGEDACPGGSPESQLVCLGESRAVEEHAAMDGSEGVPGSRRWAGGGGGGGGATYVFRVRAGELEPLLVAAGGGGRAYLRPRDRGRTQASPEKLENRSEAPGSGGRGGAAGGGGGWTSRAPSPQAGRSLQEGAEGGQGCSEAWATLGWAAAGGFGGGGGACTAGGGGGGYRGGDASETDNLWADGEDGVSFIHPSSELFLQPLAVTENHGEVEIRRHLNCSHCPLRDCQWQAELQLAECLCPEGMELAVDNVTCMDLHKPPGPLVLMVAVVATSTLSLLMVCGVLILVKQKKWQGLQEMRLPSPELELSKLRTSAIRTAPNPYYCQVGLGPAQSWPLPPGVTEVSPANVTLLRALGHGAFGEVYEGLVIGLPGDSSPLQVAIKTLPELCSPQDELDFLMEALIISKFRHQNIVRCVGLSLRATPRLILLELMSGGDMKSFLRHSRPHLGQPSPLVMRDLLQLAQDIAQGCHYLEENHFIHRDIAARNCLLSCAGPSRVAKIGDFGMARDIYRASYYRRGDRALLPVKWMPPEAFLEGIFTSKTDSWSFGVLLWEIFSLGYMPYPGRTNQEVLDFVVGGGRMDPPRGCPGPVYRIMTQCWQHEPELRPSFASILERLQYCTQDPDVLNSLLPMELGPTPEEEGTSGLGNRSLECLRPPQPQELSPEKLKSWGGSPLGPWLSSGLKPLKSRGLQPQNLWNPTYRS
Tyrosine-protein kinase Lyn (Homo sapiens), sequence (P07948 2-512 limits assumed): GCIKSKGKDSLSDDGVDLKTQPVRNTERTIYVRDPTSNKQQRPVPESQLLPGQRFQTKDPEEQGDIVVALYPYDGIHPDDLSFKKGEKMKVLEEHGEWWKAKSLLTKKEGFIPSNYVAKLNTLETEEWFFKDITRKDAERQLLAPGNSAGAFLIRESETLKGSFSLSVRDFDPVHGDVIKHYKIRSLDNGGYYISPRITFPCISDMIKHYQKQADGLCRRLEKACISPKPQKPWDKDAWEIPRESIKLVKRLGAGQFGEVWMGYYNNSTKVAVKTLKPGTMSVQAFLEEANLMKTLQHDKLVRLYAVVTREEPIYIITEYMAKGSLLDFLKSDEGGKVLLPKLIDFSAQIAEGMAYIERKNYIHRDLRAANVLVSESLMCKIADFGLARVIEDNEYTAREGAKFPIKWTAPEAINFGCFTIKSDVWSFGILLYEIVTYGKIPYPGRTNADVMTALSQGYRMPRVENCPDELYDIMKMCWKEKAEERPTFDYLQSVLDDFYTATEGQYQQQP
Platelet-derived growth factor receptor alpha (Homo sapiens), P16234 [V561D], sequence (P16234 whole entry V561D): as the sequence (P16234 whole entry T674I) above, with V561D, I674T counted along it
Platelet-derived growth factor receptor alpha (Homo sapiens), P16234 [D842V], sequence (P16234 whole entry D842V): as the sequence (P16234 whole entry T674I) above, with I674T, D842V counted along it

In general, inhibition refers to the drop in the measured response relative to a control, in per cent. In the case of `O=C1NC(=O)C(c2ccc(Cl)cc2)=C1Nc1ccc(Cl)c(C(=O)O)c1`, the inhibition in test [1] was -0.2%; in [2], 0.02%; in test [3], -0.5%; in [4], -2.02%; in test [5] it was -0.81%; in test [6], 1.27%. Besides, the inhibition in test [7] was 0.08%; in test [8], -1.14%; in [9], -0.38%; in [10], -1.83%; in [11], 2.23%; in test [12], 1.93%. The inhibition in test [13] came to 7.23%; in test [14], 1.16%; in [15] it was 2.61%; in test [16], 0.45%; in [17], 1.25%; in [18], 3.89%. The inhibition in [19] worked out at 3.15%; in test [20], 4.09%.

For the compound `O=C1NC(=O)C(c2cccc(Cl)c2)=C1Nc1ccc(O)c(Cl)c1`, the inhibition in test [1] was 0.35%; in [2], 1.27%; in [3], 3.18%; in test [4], 0.38%; in test [5], 3.63%; in test [6], -0.5%. The inhibition in [7] was 3.08%; in test [8], 0.77%; in test [9], 3.7%; in test [10], 0.25%; in test [11], 2.41%; in [12], 6.23%. Moreover, the inhibition is 15.1% in test [13]; 4.44% in test [14]; 6.47% in test [15]; 1.04% in test [16]; 1.36% in test [17]; 2.63% in test [18]. Also, the values for the inhibition in test [19] and in test [20] were 9.34% and 0.85%, respectively.

In the case of `N#Cc1c(NC(=O)c2cccc3ccccc23)sc2c1CCCC2`, the inhibition in [1] was 2.53%; in test [2] it was 4.91%; in [3], 5.68%; in [4], 2.96%; in test [5], 3.7%; in test [6] it was 0.86%. Moreover, the inhibition in test [7] came out at 1.53%; in test [8] it was 3.61%; in test [9] it was 7.33%; in [10] it was 3.62%; in test [11] it was 4.97%; in test [12], 6.56%. Further, the inhibition in test [13] came to 12.2%; in test [14], 4.04%; in test [15] it was 4.85%; in test [16] it was 4.77%; in test [17], 9.67%; in test [18] it was 3.45%. Also, the inhibition in test [19] was found to be 6.79%; in [20] it was 3.17%.

Consider `c1cnn2ncc(-c3ccnc(Nc4ccc5c(c4)OCCO5)n3)c2c1`, for which the inhibition in test [1] was found to be 21.9%; in test [2] it was 7.12%; in test [3], 12.7%; in test [4], 4.02%; in test [5] it was 11%; in [6], 4.03%. The inhibition in test [7] is 19.6%; in test [8], 3.78%; in test [9] it was 16.8%; in [10] it was 5.35%; in [11], 26.9%; in test [12] it was 16.1%. For the same compound, the inhibition in [13] worked out at 51.5%; in [14] it was 6.44%; in test [15], 40.6%; in test [16], 16.9%; in test [17] it was 74.7%; in [18] it was 23.3%. The inhibition in test [19] amounted to 61.7%; in [20], 18.4%.

Consider `CC(=O)Nc1cccc(C#Cc2cncnc2Nc2ccc(OCc3cccc(F)c3)c(Cl)c2)n1`, for which the inhibition in test [1] is 1.48%; in [2], 0.69%; in test [3], 4.88%; in test [4], 0.67%; in [5] it was 3.79%; in [6], -0.16%. The inhibition in [7] was 0.67%; in [8] it was -2.7%; in test [9] it was 2.91%; in test [10], 2.44%; in [11], 2.93%; in [12], 2.49%. Further, the inhibition was 8.73% in [13]; 1.14% in [14]; 2.21% in test [15]; -0.15% in [16]; -0.14% in [17]; 3.24% in test [18]. In addition, the inhibition was 1.4% in test [19] and 6.88% in test [20].

Consider `CS(=O)(=O)Nc1ccc(N/C=C2\C(=O)Nc3ccccc32)cc1`, for which the inhibition is 3.76% in [1]; 0.65% in test [2]; 12.1% in test [3]; -0.91% in [4]; 11.3% in test [5]; -0.15% in test [6]. For the same compound, the inhibition was 3.63% in test [7]; -4.32% in test [8]; -0.23% in test [9]; 2.12% in test [10]; 35.9% in test [11]; 9.58% in [12]. For the same compound, the inhibition in test [13] was 41.9%; in [14], 2.98%; in [15], 18%; in test [16], 11.1%; in [17] it was 62.5%; in test [18], 15%. Besides, the inhibition in test [19] is 51%; in [20], 6.47%.

(Values after ChEMBL document CHEMBL1961873, “Compounds: GSK PKIS; Assays: Nanosyn kinase panel” (2012).)
